Test [1] in a line: Nuclear factor erythroid 2-related factor 2/antioxidant responsive element (Nrf2/ARE) small molecule agonists: qHTS cell viability counter screen in human keratinocytes (AID 1919968; active = well fitted curve in the direction sought with a large enough effect in the repeat runs; an effect the other way counts as inactive or inconclusive; also: nearly all actives have a fitted effect of over 55% in size). The method, boiled down: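 KeratinoSens cells (HaCaT keratinocytes stably carrying an ARE-luciferase reporter) were seeded at 1,500 cells/well and rested 5 h at 37 C/5% CO2. They were then exposed to compounds in DMSO for 23 h. Viability was read by CellTiter-Fluor fluorescence after 1 h.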
(In general: qHTS replaces the single test concentration by a dilution series.)

Test [2] is described as follows: Nuclear factor erythroid 2-related factor 2/antioxidant responsive element (Nrf2/ARE) small molecule agonists: luciferase reporter gene qHTS assay in human keratinocytes (AID 1919969). Also: nearly all actives have a fitted effect of over 35% in size. Also: potency is read from the fitted curve at half-maximal effect. A general note: A reporter such as luciferase makes a cellular process visible.
Test [3] addresses Gonadotropin-releasing hormone receptor (Homo sapiens) (UniProt P30968). Description: Human gonadotropin-releasing hormone receptor (GnRHR) small molecule agonists, calcium flux assay in GnRHR-HEK293 cells (AID 1920063). Also: nearly all actives have a fitted effect of over 35% in size. The method, boiled down:
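HEK293 cells stably expressing human GnRHR were plated 18 h at 37 °C, loaded with calcium dye 1 h at 37 °C, then given compound in agonist mode; fluorescence (Ex/Em 480/540) read kinetically for 3 min at 1 s intervals.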

The target of test [4] is KiSS-1 receptor (Homo sapiens) (UniProt Q969F8). Description: Human kisspeptin (KISS1R) small molecule agonists, calcium flux assay in KISS1R-HEK293 cells (AID 1920064; active = well fitted curve in the direction sought with a large enough effect in the repeat runs; an effect the other way counts as inactive or inconclusive). The method, boiled down:
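HEK293 cells stably expressing human KISS1R were plated 18 h at 37 °C, loaded with calcium dye for 1 h at 37 °C, then given compound by pin tool. Fluorescence (Ex/Em 480/540) was read kinetically for 3 min.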

Test [5] in a line: G protein-coupled receptor (GPCR) small molecule agonists, calcium flux assay: HEK293 wild type cell line counter screen (AID 1920065). The method, boiled down:
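Cells were plated and cultured 18 h at 37 C/5% CO2, then loaded with calcium dye for 1 h at 37 C. Compounds in DMSO were pin-transferred in agonist mode, and fluorescence (Ex/Em 480/540) was read kinetically for 3 min at 1 s intervals.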

The nature of test [6]: p53 small molecule agonists, cell-based qHTS assay with human liver microsomes (AID 1963577).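 Also: p53 response element beta-lactamase reporter cells with liver microsomes plus NADPH.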 The essentials: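 Metabolically competent format: test substances, human liver microsomes and NADPH (both 0.5 mg/mL final) incubated with p53RE-bla cells 16 h at 37 C. Beta-lactamase reporter signal then quantified by fluorescence.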
Test [7] in a line: p53 small molecule agonists, cell-based qHTS assay with rat liver microsomes (AID 1963578). The essentials:
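Each plate received p53RE-bla cells, then compound, then rat liver microsomes and NADPH (both 0.5 mg/mL final). Plates were held 16 h at 37 C, and beta-lactamase activity was detected with LiveBLAzer over 2 h.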

A short description of test [8]: p53 small molecule agonists, cell-based qHTS assay with human liver microsomes: qHTS cell viability counter screen (AID 1963579). Also: nearly all actives have a fitted effect of over 45% in size. The method, boiled down: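 Tox21 library compounds, delivered from DMSO stocks, were tested on p53RE-bla cells together with 0.5 mg/mL human liver microsomes and 0.5 mg/mL NADPH (final) over 16 h at 37 C; CellTiter-Glo luminescence served as the cytotoxicity measure.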

Test [9] can be described thus: p53 small molecule agonists, cell-based qHTS assay with rat liver microsomes: qHTS cell viability counter screen (AID 1963580). Also: nearly all actives have a fitted effect of over 45% in size. The method, boiled down: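 In HCT-116 cells carrying a p53 response element-bla reporter, compounds were metabolically activated in situ by rat liver microsomes with NADPH over 16 h. Cell ATP content then served as the cytotoxicity measure.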

Test [10] in a line: p53 small molecule agonists, cell-based qHTS assay: qHTS cell viability counter screen (AID 1963581). Also: nearly all actives have a fitted effect of over 45% in size. The method, boiled down: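 p53RE-bla HCT-116 cells were exposed to compounds for 16 h at 37 C; after the beta-lactamase FRET read in the same wells, CellTiter-Glo was added and luminescence (intracellular ATP) read after 30 min at room temperature.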
The nature of test [11]: p53 small molecule agonists, cell-based qHTS assay (AID 1963582; active = well fitted activation curve with a large enough effect in the signal ratio in the repeat runs, not every such curve was filed as active; the % refers to the signal ratio). The essentials:
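p53RE-bla beta-lactamase reporter cells rested 5 h at 37 C/5% CO2, then received compounds in DMSO by pin transfer and were incubated 16 h at 37 C. LiveBLAzer B/G FRET substrate was loaded for 2 h at room temperature before fluorescence reading.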

Test [12] concerns the target 5-hydroxytryptamine receptor 2A (Homo sapiens) (UniProt P28223). Nature of the test: 5-hydroxytryptamine receptor 2A (HTR2A) small molecule agonists, cell-based qHTS assay (AID 1963587). Also: nearly all actives have a fitted effect of over 30% in size. The method, boiled down:
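HTR2A-CHO cells, plated 18 h at 37 C/5% CO2, dye-loaded 1 h at 37 C; compounds in DMSO added by pin tool (agonist mode). Intracellular calcium flux read as kinetic fluorescence on FDSS over 2 min at 1 s intervals.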

For test [13], the target named is Muscarinic acetylcholine receptor M1 (Homo sapiens) (UniProt P11229). Description: Cholinergic receptor muscarinic 1 (CHRM1) small molecule antagonists, cell-based qHTS assay (AID 1963588). Also: nearly all actives have a fitted effect of over 40% in size. The essentials:
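CHRM1-CHO calcium-flux assay, antagonist mode. Cells were seeded 18 h, dye-loaded 1 h at 37 C and given compound for 5 min at RT, then acetylcholine was added at 50nM. FDSS fluorescence was read 3 min; 15 concentrations, three runs.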

Test [14] has the same target. Nature of the test: Cholinergic receptor muscarinic 1 (CHRM1) small molecule agonists, cell-based qHTS assay (AID 1963589). Also: nearly all actives have a fitted effect of over 35% in size. The method, boiled down: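 CHO cells stably expressing human CHRM1, seeded 18 h at 37 C/5% CO2, dye-loaded 1 h at 37 C, then given compound in agonist mode; intracellular calcium fluorescence read kinetically at 1 s intervals. Fifteen concentrations, three independent runs.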

Test [15] can be described thus: cAMP Responsive Elements (CRE) small molecule agonists, cell-based qHTS assay (AID 1963590). The method, boiled down: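 CRE-bla HEK 293T cells in DMEM with 10% dialyzed FBS, NEAA, pyruvate and 25 mM HEPES were plated 18 h at 37 C/5% CO2, then exposed to compounds in DMSO for 3 h before LiveBLAzer B/G FRET substrate addition.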
Test [16] can be described thus: cAMP Responsive Elements (CRE) small molecule antagonists, cell-based qHTS assay (AID 1963591; active = well fitted inhibition curve with a large enough effect in the signal ratio in the repeat runs, not every such curve was filed as active; the % refers to the signal ratio). The essentials: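 CRE-bla HEK293T cells were plated 18 h at 37 °C/5% CO2, pinned with compound in DMSO, then stimulated with NKH477 at 0.25 uM final for 3 h. LiveBLAzer B/G FRET substrate was added and plates incubated 2 h at room temperature.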
Test [17] has as its target Beta-2 adrenergic receptor (Homo sapiens) (UniProt P07550). Nature of the test: Adrenergic beta2 receptor (ADRB2) small molecule antagonists, cell-based qHTS assay (AID 1963592). Also: series mostly up to about 92 µM; nearly all actives have a fitted effect of over 50% in size. The method, boiled down: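 Cells (CHO, stable ADRB2 overexpression) incubated 18-20hr at 37C; compounds added from DMSO; agonist mix (1nM isoproterenol, 100uM IBMX, 25uM Ro-20-1724) added; 0.5hr RT; d2-cAMP and anti-cAMP-cryptate added; 1hr RT; 665/615 nm read.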

In test [18] the target is D(2) dopamine receptor (Homo sapiens) (UniProt P14416). Description: Dopamine D2 receptor (DRD2) small molecule agonists, cell-based qHTS assay (AID 1963594). Also: nearly all actives have a fitted effect of over 35% in size. The method, boiled down:
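HEK293 cells stably expressing DRD2 were cultured 24 h at 37 C, then given Ro20-1724 (0.1 mM final) and compounds for 10 min at room temperature. NKH477 (200nM) was then added for 30 min. cAMP was read by HTRF.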

For test [19] the target is unchanged. Nature of the test: Dopamine D2 receptor (DRD2) small molecule antagonists, cell-based qHTS assay (AID 1963595; active = well fitted inhibition curve with a large enough effect in the signal ratio in the repeat runs, with a control signal flat; the % refers to the signal ratio). The method, boiled down: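 Cells were plated and grown for 24 h at 37 °C. Ro20-1724 (0.1 mM final) went in first, then compound for 10 min. NKH477 (200 nM) with quinpirole (12 nM) followed for 30 min at RT, then HTRF detection reagents for 1 h.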

For test [20], the target named is 5-hydroxytryptamine receptor 2A (Homo sapiens) (UniProt P28223). Description: 5-hydroxytryptamine receptor 2A (HTR2A) small molecule antagonists, cell-based qHTS assay (AID 1963586). Also: nearly all actives have a fitted effect of over 45% in size. The method, boiled down: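 Antagonist-mode intracellular calcium assay: DOI (4 nM) added after 5 min compound pre-incubation at room temperature to dye-loaded HTR2A-CHO cells. Fluorescence followed for 3 min, sampled every second.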
Chain of 5-hydroxytryptamine receptor 2A (Homo sapiens) (P28223 whole entry, looked up): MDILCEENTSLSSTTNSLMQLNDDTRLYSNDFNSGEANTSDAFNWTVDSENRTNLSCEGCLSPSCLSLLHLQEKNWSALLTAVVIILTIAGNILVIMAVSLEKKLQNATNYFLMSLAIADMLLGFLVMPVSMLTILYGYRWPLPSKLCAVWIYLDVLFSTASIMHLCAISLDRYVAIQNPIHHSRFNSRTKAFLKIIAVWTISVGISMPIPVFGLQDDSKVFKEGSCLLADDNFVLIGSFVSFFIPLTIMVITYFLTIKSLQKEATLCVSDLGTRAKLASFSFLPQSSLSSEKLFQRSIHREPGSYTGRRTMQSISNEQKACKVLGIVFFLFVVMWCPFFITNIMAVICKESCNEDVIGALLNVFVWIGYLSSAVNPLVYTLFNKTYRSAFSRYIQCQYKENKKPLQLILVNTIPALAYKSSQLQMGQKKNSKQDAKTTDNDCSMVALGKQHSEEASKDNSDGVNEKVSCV

Where “and” joins values, the source holds several entries; their conditions need not be identical. Identical values can stand only once. Records with an inconclusive call do not appear. Calls of active or inactive are those of the source. Unless noted, calls follow the shape of the full dose curve.

Chain of Beta-2 adrenergic receptor (Homo sapiens) (P07550 whole entry, looked up): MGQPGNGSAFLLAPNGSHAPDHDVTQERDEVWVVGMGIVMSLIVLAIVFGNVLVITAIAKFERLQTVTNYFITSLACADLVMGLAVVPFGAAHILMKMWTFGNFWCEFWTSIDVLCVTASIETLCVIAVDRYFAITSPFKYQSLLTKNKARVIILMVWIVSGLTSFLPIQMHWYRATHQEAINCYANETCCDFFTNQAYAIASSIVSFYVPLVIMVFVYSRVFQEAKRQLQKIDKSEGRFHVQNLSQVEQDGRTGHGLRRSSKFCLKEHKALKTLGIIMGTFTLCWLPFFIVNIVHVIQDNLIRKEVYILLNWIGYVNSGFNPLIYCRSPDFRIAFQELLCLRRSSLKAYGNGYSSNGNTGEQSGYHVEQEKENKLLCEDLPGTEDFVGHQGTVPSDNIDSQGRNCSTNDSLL
Chain of KiSS-1 receptor (Homo sapiens) (Q969F8 whole entry, looked up): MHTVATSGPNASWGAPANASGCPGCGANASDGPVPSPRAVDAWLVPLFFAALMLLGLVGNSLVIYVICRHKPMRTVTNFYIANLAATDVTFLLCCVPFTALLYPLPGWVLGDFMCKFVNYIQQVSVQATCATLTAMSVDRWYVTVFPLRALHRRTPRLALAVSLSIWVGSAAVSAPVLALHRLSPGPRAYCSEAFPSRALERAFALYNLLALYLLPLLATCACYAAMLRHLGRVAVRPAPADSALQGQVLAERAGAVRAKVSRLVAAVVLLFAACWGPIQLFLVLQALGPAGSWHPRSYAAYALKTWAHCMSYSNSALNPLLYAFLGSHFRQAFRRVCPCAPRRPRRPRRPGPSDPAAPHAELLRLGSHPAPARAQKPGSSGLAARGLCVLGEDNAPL
Chain of D(2) dopamine receptor (Homo sapiens) (P14416 whole entry, looked up): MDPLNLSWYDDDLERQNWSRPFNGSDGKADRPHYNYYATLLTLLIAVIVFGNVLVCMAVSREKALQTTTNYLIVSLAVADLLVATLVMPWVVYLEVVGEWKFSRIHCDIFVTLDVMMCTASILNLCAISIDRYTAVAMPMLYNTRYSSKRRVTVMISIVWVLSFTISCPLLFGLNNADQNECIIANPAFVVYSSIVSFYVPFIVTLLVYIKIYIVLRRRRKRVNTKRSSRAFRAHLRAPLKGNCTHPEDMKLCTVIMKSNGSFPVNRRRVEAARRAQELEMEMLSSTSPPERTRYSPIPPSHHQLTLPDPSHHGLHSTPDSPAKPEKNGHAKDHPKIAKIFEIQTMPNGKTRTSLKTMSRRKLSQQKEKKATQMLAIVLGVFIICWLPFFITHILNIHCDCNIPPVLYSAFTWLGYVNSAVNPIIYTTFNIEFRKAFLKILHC
Chain of Muscarinic acetylcholine receptor M1 (Homo sapiens) (P11229 whole entry, looked up): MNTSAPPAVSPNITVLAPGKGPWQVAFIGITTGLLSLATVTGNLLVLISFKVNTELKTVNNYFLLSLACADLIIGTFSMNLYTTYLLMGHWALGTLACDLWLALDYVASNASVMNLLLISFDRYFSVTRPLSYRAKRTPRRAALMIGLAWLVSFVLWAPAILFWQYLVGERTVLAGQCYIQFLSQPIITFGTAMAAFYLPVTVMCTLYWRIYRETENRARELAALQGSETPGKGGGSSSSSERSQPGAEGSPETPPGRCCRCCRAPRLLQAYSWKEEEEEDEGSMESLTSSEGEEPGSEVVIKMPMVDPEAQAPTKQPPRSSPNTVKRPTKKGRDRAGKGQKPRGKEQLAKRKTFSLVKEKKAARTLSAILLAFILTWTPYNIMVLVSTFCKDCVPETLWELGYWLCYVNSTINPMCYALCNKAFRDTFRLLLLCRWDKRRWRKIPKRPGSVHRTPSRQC
Chain of Gonadotropin-releasing hormone receptor (Homo sapiens) (P30968 whole entry, looked up): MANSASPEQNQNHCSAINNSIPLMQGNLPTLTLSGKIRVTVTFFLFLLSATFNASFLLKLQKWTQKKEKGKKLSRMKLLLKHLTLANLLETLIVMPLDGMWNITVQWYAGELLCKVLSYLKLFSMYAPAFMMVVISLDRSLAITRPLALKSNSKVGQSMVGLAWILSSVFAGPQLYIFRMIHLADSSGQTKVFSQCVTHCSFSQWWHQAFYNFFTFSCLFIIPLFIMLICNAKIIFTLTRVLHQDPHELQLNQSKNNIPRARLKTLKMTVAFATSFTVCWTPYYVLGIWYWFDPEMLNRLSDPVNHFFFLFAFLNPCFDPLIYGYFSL

In the case of `Cc1cccc(C)c1N`, the Potency entry in test [1], in test [2], in test [3], in test [4], in test [5] and in [6] was “inactive” in each case. Besides, the Potency entry in test [7], in test [8], in [9], in test [10], in [11] and in test [12] was “inactive” each time. In addition, the Potency entry in [13], in test [14], in test [15], in [16], in test [17] and in test [18] was “inactive” each time. The Potency entry in test [19] was “inactive”.

Take `C=CCCl`: the Potency entry in test [1], in test [2], in [3], in test [4], in test [5] and in test [6] was “inactive” each time. Besides, the Potency entry in test [7], in [8], in [9], in [10], in [11] and in test [20] was “inactive” throughout. For the same compound, the Potency result in test [13], in [15], in test [16], in [17], in test [18] and in [19] was “inactive” throughout.

As to `O=P(Cl)(Cl)Cl`, the Potency entry in test [1], in test [2], in test [3], in test [4], in [5] and in test [6] was “inactive” each time. The Potency entry in [7], in test [8], in test [9], in test [10], in [11] and in test [20] was “inactive” throughout. In addition, the Potency entry in [13], in test [14], in test [15], in [18] and in test [19] was “inactive” throughout.

For `O=C(Cl)CCl`, the Potency entry in test [1], in test [2], in test [3], in [4], in [5] and in test [6] was “inactive” throughout. In addition, the Potency result in test [7], in test [8], in test [9], in test [10], in test [11] and in [12] was “inactive” in each case. Also, the Potency result in test [13], in [14], in [15], in test [16], in test [17] and in [18] was “inactive” throughout. Moreover, in test [19], the Potency result was “inactive”.

For the compound `C/C=C/c1ccc2c(c1)OCO2`, the Potency result in [1], in test [2], in [3], in [4], in [5] and in test [6] was “inactive” throughout. In addition, the Potency entry in [7], in test [8], in test [9], in test [10], in [11] and in [15] was “inactive” each time. Also, the Potency result in test [16], in test [17], in test [18] and in test [19] was “inactive” throughout.

In the case of `CC1(C)[C@H](C(=O)O[C@H](C#N)c2cccc(Oc3ccccc3)c2)[C@@H]1C=C(Br)Br`, the Potency result in test [1], in test [2], in [3], in test [4], in test [5] and in [6] was “inactive” in each case. In addition, the Potency entry in [7], in test [8], in test [9], in test [10], in test [11] and in [12] was “inactive” each time. For the same compound, the Potency entry in [13], in test [14], in [15], in [16], in [17] and in [18] was “inactive” throughout.

Take `c1ccc(N=NNc2ccccc2)cc1`: the Potency entry in test [1], in [3], in test [4], in [5], in test [6] and in [7] was “inactive” each time. Besides, the Potency result in test [8], in test [9], in test [10], in test [11], in [12] and in [13] was “inactive” throughout. Moreover, the Potency result in [14], in test [15], in test [16], in [17], in test [18] and in test [19] was “inactive” in each case. Further, the Potency in [2] is 28.3 µM (active) and 61.1 µM (active).
